Measured values as given in article PMC5540273 (PLoS ONE, 2017).

tested on: RIPK2
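Further: kd values determined as follow-up on hits from a single-replicate KINOMEscan panel screen.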

| SMILES | Kd [nM] |
| --- | --- |
| Cn1cncc1-c1cc2c(Nc3ccc(OCc4ccccc4)cc3)ncnc2cn1 [GW281179] | 65 |
| O=C(Nc1n[nH]c2nc(-c3cccs3)c(Br)cc12)C1CC1 [SB-735297] | > 10000 |
| CC(C)c1ccc(O)cc1Nc1ccnc2ccc(C(F)(F)F)cc12 [GW482059] | > 10000 |
| CS(=O)(=O)CCNCc1nc(-c2ccc3ncnc(Nc4ccc5c(cnn5Cc5ccccc5)c4)c3c2)cs1.Cl.Cl [GW569716] | 67 |

tested on: ROCK1

| SMILES | Kd [nM] |
| --- | --- |
| Cn1cncc1-c1cc2c(Nc3ccc(OCc4ccccc4)cc3)ncnc2cn1 [GW281179] | 590 |
| CC(C)c1ccc(O)cc1Nc1ccnc2ccc(C(F)(F)F)cc12 [GW482059] | > 10000 |
| c1ccc(-c2ccnc3[nH]ccc23)cc1 [SB-693578] | 150 |

tested on: T1, RSK4(Kin.Dom.2-C-terminal)
T1 construct: gene RPS6KA6

| SMILES | Kd [nM] |
| --- | --- |
| Fc1ccc(-c2nc3n(c2-c2ccncc2)CCS3)cc1 [GI98581] | 260 |
| Fc1ccc(-c2nc[nH]c2-c2ccncc2)cc1 [SB-217360] | 310 |
| Cc1cccc2c(-c3ccncn3)c(-c3ccc(F)cc3)nn12 [GW515532] | 6800 |
